Laboratory results: PubChem BioAssay (NCI)
About 83,000 compounds went through this panel and 20% of them were active in at least one assay; those are over-represented in the sample as a whole.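 Note: values are percent growth. 100 is the growth of untreated cells, values between 100 and 0 indicate rising inhibition; between -100 and 0 indicates cell death.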 The source made the active and inactive calls. Rule for the calls: active = growth percent below 10; inactive = the rest.

Legend:
Test in all cases: NCI-60 one-dose screen, 48 h (100 = growth as untreated, 0 = no growth, -100 = all killed)
Conditions in all cases: 10 µM unless noted
[1] = test system: NCI-H23 lung
[2] = test system: NCI-H226 lung
[3] = test system: NCI-H322M lung
[4] = test system: HOP-62 NSCLC
[5] = test system: NCI-H460 lung
[6] = test system: HOP-92 NSCLC
[7] = test system: NCI-H522 lung
[8] = test system: A549/ATCC NSCLC
[9] = test system: 786-0 renal
[10] = test system: COLO 205 colon

Measured: growth

CCN(CC)c1ccc2cc(C(Nc3ccc(Br)c(C(F)(F)F)c3)c3nnnn3C(C)(C)C)c(=O)oc2c1 (stereo not given)
inactive: [1] 100% | [2] 86.1% | [3] 99.6% | [4] 94% | [5] 91.9% | [6] 87.5% | [7] 77.9% | [8] 86.3% | [9] 99.8% | [10] 101%

COc1cc(C)cc2oc3oc(=O)c(C(=O)c4cc5cc(Br)ccc5o4)cc3c(=O)c12
inactive: [1] 107% | [2] 96.7% | [3] 97.3% | [4] 104% | [5] 107% | [6] 102% | [7] 101% | [8] 102% | [9] 110% | [10] 125%

Cc1ccc2c(c1)/C(=N\N=C/c1cn(C(C)C)c3ccccc13)C(=O)N2
inactive: [1] 61.7% | [2] 56.1% | [3] 61.1% | [4] 49% | [5] 40.5% | [6] 71.8% | [7] 14.4% | [8] 60.8% | [9] 93%
active: [10] -29.8%

COc1ccc(-c2cc(-c3ccccc3)nc(SCCCCCC(=O)NO)n2)cc1
inactive: [1] 61.7% | [2] 80.3% | [3] 74.3% | [4] 51.5% | [5] 51.9% | [6] 40.5% | [7] 10.1% | [8] 59.3% | [9] 88% | [10] 38.1%

CCOC(CNC(=O)c1cccc([N+](=O)[O-])c1)OCC
inactive: [1] 85.7% | [2] 89.8% | [3] 109% | [4] 108% | [5] 101% | [6] 96.7% | [7] 64.2% | [8] 83.7% | [9] 101% | [10] 108%

Clc1ccc(/C=N/Nc2nc3ccccc3s2)c(Cl)c1
inactive: [1] 90.4% | [2] 100% | [3] 93.4% | [4] 87.9% | [5] 41.8% | [6] 44.6% | [7] 97.2% | [8] 73.7% | [9] 90.7% | [10] 88.4%

CC(C)CCSc1nc(N)nc2nc[nH]c12
inactive: [1] 104% | [2] 96.7% | [3] 143% | [4] 102% | [5] 96.8% | [6] 76.4% | [7] 79.9% | [8] 104% | [9] 95.9% | [10] 102%

CCOC(=O)c1c[nH]n2c(=S)ncnc12
inactive: [1] 97.4% | [2] 97.4% | [3] 110% | [4] 89.8% | [5] 115% | [6] 113% | [7] 96.8% | [8] 106% | [9] 95.8% | [10] 100%

CC(C)c1ccc(C(=O)Nc2nc3ccc(O)cc3s2)cc1
inactive: [1] 51.4% | [2] 66.6% | [3] 62.2% | [4] 93.1% | [6] 50% | [7] 39.6% | [8] 33.5% | [10] 33%
active: [5] 3.97% | [9] 0.538%

COc1cc(NCc2cn(-c3ccc(C(=O)O)cc3)nc2-c2ccc(C(=O)O)cc2)cc(OC)c1OC
inactive: [1] 107% | [2] 99.3% | [3] 93.9% | [4] 98.6% | [5] 99.9% | [6] 68.1% | [7] 101% | [8] 102% | [9] 90.8% | [10] 108%

CCOC(=O)n1cc(C2=C(c3ccc(OC)c(OC)c3)COC2=O)c2ccccc21
inactive: [1] 39.3% | [2] 55.5% | [3] 52% | [4] 26.1% | [8] 17.8% | [9] 23.5%
active: [5] 8.64% | [6] 5.33% | [7] -23.6% | [10] -60.7%

CCn1cc(-c2ccnc(NCCNS(=O)(=O)c3ccc(Br)cc3)c2)c(-c2cccc(OC)c2)n1
active: [1] -96.1%
inactive: [2] 72.9% | [3] 85.3% | [4] 81.4% | [5] 78.4% | [6] 51.1% | [7] 56.7% | [8] 62.4% | [9] 71.3% | [10] 93.5%

Cn1cc(-c2noc(-c3cn(C)c4ncc(F)cc34)n2)c2cc(Cl)ccc21
inactive: [1] 81.3% | [2] 95.7% | [3] 50.3% | [4] 68.4% | [6] 64.3% | [7] 74.2% | [8] 33.9% | [10] 55.5%
active: [5] 2.39% | [9] 9.09%

[2H]C1([2H])CCN(C(=O)C2CC2)c2cc(NS(=O)(=O)c3ccc(-c4cccc(C(N)=O)c4)cc3)ccc21
inactive: [1] 44% | [2] 61.1% | [3] 64.6% | [4] 29.1% | [5] 17.3% | [6] 33.3% | [7] 14% | [8] 45.2% | [9] 81.8% | [10] 37.7%

CCOC(=O)c1nn(C2CCCCO2)c2ccc(NC(=O)CN3CCCC3)cc12 (stereo not given)
inactive: [1] 110% | [2] 110% | [3] 89.7% | [4] 92.7% | [5] 100% | [6] 106% | [7] 97.9% | [8] 100% | [9] 93.3% | [10] 126%

CCN(CC)c1cc(N)c(Cc2c(N)cc(N(CC)CC)cc2Cl)c(Cl)c1
inactive: [1] 11.1% | [2] 45.6% | [3] 96.9% | [4] 51.8% | [5] 35% | [6] 26.1% | [8] 47% | [9] 74.3% | [10] 21.4%
active: [7] -3.79%

Cn1cc(-c2nnc(-c3cn(C)c4ncccc34)s2)c2ccccc21
inactive: [1] 84.6% | [2] 96% | [3] 92.7% | [4] 65.8% | [5] 75.1% | [6] 30.2% | [7] 32.1% | [8] 57.6% | [9] 78.4% | [10] 64.1%

Cc1cc2c(C(C)C)c(O)c(O)c(C=NCc3ccoc3)c2c(O)c1-c1c(C)cc2c(C(C)C)c(O)c(O)c(C=NCc3ccco3)c2c1O
inactive: [1] 23.5% | [2] 72% | [3] 44.5% | [4] 53.3% | [5] 25.5% | [6] 21% | [7] 35.4% | [8] 26.3% | [9] 62.3% | [10] 10.6%

COc1ccc(/C=C/C=C\C(=O)c2ccc(-n3ccnc3)cc2)cc1
inactive: [1] 94.1% | [2] 84.3% | [3] 101% | [4] 101% | [5] 92.7% | [6] 96.5% | [7] 85.3% | [8] 81.9% | [10] 101%
active: [9] -0.616%

O=[N+]([O-])c1ccc(O)c(-c2nc3ccccc3s2)c1
inactive: [1] 47.3% | [2] 83.7% | [3] 90.7% | [4] 88.8% | [5] 63.2% | [7] 58.6% | [8] 84.2% | [9] 73.8% | [10] 103%
active: [6] -5.6%

CCN(CC)CCCC(C)Nc1ccnc2cc(Cl)c(SCc3ccccc3)cc12 (stereo not given)
active: [1] -17.1% | [3] -28.9% | [4] -72.2% | [5] -54.9% | [6] -43.1% | [7] -69.6% | [8] -23.1% | [9] -93.3% | [10] -89.5%
inactive: [2] 24.2%

COc1ccc(C2NC(=O)C(C#N)c3c2sc2c(F)cccc32)cc1 (stereo not given)
inactive: [1] 76.3% | [2] 60.3% | [3] 65.3% | [4] 46.4% | [5] 28.6% | [6] 54.2% | [7] 20.1% | [8] 42.6% | [9] 71% | [10] 91.6%

CC(=O)OC[C@]12CC[C@@H](C(=O)CBr)[C@@H]1[C@H]1CC[C@@H]3[C@@]4(C)CCCNC(C)(C)[C@@H]4CC[C@@]3(C)[C@]1(C)CC2
active: [1] -64.3% [100 µM] | [2] -20.3% [100 µM] | [3] -100% [100 µM] | [4] -86.8% [100 µM] | [5] -66.7% [100 µM] | [6] -76.7% [100 µM] | [7] -81.4% [100 µM] | [8] -69.7% [100 µM] | [9] -74.3% [100 µM] | [10] -59.3% [100 µM]
